Bioassay records (PubChem BioAssay)
An excerpt weighted towards active compounds, which were near 2.2% of everything screened.
FUS yeast rescue: rescues growth of FUS-expressing yeast; S. cerevisiae FUS-expressing, growth rescue, OD600, 24 h; Potency, µM (top dose mostly 76.6 µM), hits mostly activators; 390,000 tested, 0.24% active;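 further: plate controls were DMSO vehicle for no effect and reference control for full effect; nearly all actives have a fitted effect of over 55% in size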
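Quantitative HTS measuring growth restoration of FUS-toxic yeast. Galactose-induced cells (OD 0.005) were exposed 24hr at 30C to compounds at several concentrations, then absorbance at 600 nm was recorded.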
TDP43 rescue: TDP-43 toxicity inhibition in yeast; TDP-43 expressing yeast growth rescue, BacTiter-Glo, 24 h; Potency, µM (titrated, usually from 46.1 µM), for inactives: at the highest dose growth rescue (activation), usual class: activators; 410,000 tested, 1.8% active; AID 652104; further: % of control where 0% means no effect; nearly all actives have a fitted effect of over 50% in size
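Luminescence from BacTiter-Glo reports growth of TDP-43-expressing yeast after 24 hr at 30 deg C with compound. Cells were raffinose-pregrown to mid-log, then seeded in galactose medium at OD600=0.02.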
Mito fusion yeast: mitochondrial division inhibition or fusion activation. S. cerevisiae fusion-defective mutant growth rescue, CellTiterGlo 48 h. 320,000 tested, 0.23% active. Potency, µM (series often up to 46.1 µM), for the others: at the highest dose growth rescue (activation), actives largely listed as activators. AID 485298; further: % of control where 0% means no effect; nearly all actives have a fitted effect of over 45% in size
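Yeast fusion mutant, YPEG (non-fermentable carbon), compound, 48 h at 37C non-permissive; CellTiterGlo added, 10 min RT, luminescence read. Rescued growth = division inhibition.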
aSyn rescue: inhibitors of alpha-synuclein toxicity in yeast | Yeast expressing alpha-synuclein, growth rescue, BacTiter-Glo, 24 h | Potency, µM (doses to about 46.1 µM), for inactives: top-dose growth rescue (activation), usual class: activators | 370,000 tested, 0.14% active; further: % of control where 0% means no effect; nearly all actives have a fitted effect of over 65% in size
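Galactose-induced alpha-syn yeast (OD600=0.02, raffinose-pregrown) + pinned cpd, 24 hr, 30 deg C; growth by BacTiter-Glo luminescence. Growth restoration scores as activation.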
Abeta yeast res: compounds reversing amyloid beta toxicity in yeast; yeast expressing A-beta42, growth rescue, OD600, 48 h; response scale: 0% DMSO, 100% iron-clioquinol control; Potency, µM (titrated, usually from 46.1 µM), actives largely listed as activators; 410,000 tested, 0.063% active; further: nearly all actives have a fitted effect of over 55% in size
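Growth rescue measured by 600 nm absorbance after 48 h yeast culture at 30 C with compound. Values normalized between DMSO and an equimolar ferric chloride plus clioquinol control.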
The depositor's hits bear a star; i = inactive; ? = inconclusive; nt = not tested or not shown; [ ] = dose if it differs, or a comment. The call rests on the fitted dose curve; in most records, active means well fitted curve in the direction sought with a large enough effect; inconclusive means small, poorly fitted or top-dose-only effect, or another doubt; inactive means no such curve, though single readings can be large; an effect the other way counts as inactive or inconclusive. Potency means the concentration at half of the fitted maximal effect.

SMILES	FUS yeast rescue	TDP43 rescue	Mito fusion yeast	aSyn rescue	Abeta yeast res
C/C=C/c1cccc(-c2nc(C(=O)N3CCCCC3)cc3c2[C@H](CCO)N(C(=O)NC(C)C)C3)c1	i	2%	nt	2%	i
O=[N+]([O-])c1cc(C(F)(F)F)ccc1NCCc1c[nH]c2ccc(O)cc12	i	6%	?	17%	i
O=C(CNS(=O)(=O)c1ccccc1)N/N=C/c1ccccc1[N+](=O)[O-]	?	-17%	-9%	-4%	i
Cc1ccc(C(=O)Nc2ccccc2)cc1S(=O)(=O)Nc1ccc(Br)cc1	i	13µM*	nt	nt	i
O=C(NCc1nnc(SCC(=O)N2CCN(c3ccccc3)CC2)o1)c1c(F)cccc1Cl	i	13%	2%	2%	i
CC(C(=O)O)(C1CCCCC1)C1(O)CCCCC1 (configuration not stated)	i	?	nt	0%	i
Cc1ccc(Cl)cc1NC(=O)c1oc2ccc(S(=O)(=O)N3CCC4(CC3)OCCO4)cc2c1C	i	23%	nt	nt	i
Cc1cccc(NC(=O)c2ccc(N3CCOCC3)c([N+](=O)[O-])c2)n1	i	?	3%	2%	i
Cc1ccc(N2C(=O)[C@@H]3[C@H](C2=O)[C@H]2C=C(C(=O)c4ccccc4)C=CN2[C@@H]3C(=O)c2ccc(Cl)cc2)cc1	28µM*	-19%	-6%	0%	i
COc1ccc(-n2c(C)cc(C3=NNC(=NC4CC4)SC3)c2C)cc1	16µM*	25%	-4%	-8%	i
O=C(Nc1cccc(-c2csc(Nc3ccc(Cl)cc3)n2)c1)c1ccccc1	?	?	-76%	-24%	i
O=C(C1CCN(S(=O)(=O)Cc2ccccc2)CC1)N1CCN(c2ccccc2)CC1	i	23%	nt	nt	i
COc1ccc(C(=O)NCCC(=O)N2CCC3(CC2)NCCc2[nH]cnc23)cc1	i	9%	0%	-2%	i
COc1ccccc1N1CCN(CCN2C(=O)CC(=C3c4ccccc4-c4ccccc43)C2=O)CC1	16µM*	3%	nt	-12%	i
O=C(Nc1c(F)cc(F)cc1Br)c1cc(-c2ccccc2)on1	i	15%	-1%	5%	i
Cc1ccc(C)c(NC(=O)CSc2cn(CC(=O)N3CCCCC3)c3ccccc23)c1	i	24%	nt	nt	i
COc1ccc2nc(-c3ccccc3)cc(C(=O)OCC(=O)N3CC(C)OC(C)C3)c2c1 (configuration not stated)	?	22µM*	28%	3%	i
Cc1[nH]c2ccccc2c1/C=N/Nc1ccc([N+](=O)[O-])cc1	i	2.8µM*	-1%	10%	i
Cc1nc([N+](=O)[O-])c(Br)n1CC(=O)c1ccccc1	i	16%	-19%	14%	i[9.22 µM]
Cc1ccc(-n2ccnc(NCc3ccccc3)c2=O)cc1C	i	32µM*	nt	nt	i
Cc1nn2c(-c3ccco3)nnc2c2ccccc12	i	8.9µM*	2%	nt	i
O=[N+]([O-])c1ccc(/C=N/Nc2nc(-c3ccccc3)c3cc(Br)ccc3n2)o1	i	11µM*	1%	-7%	i
COC(=O)c1ccc(Cl)c(NS(=O)(=O)c2ccc3c(c2)OCCO3)c1	i	25µM*	19%	6%	i
Cc1cc(C)c2nc(NNC(=O)c3ccc(S(=O)(=O)N4CC(C)CC(C)C4)cc3)sc2c1 (configuration not stated)	i	5µM*	-5%	1%	i
COc1ccc(/C(N)=N/OC(=O)c2cccc([N+](=O)[O-])c2)cc1	i	-9%	0%	-21%	i
SMILES	FUS yeast rescue	TDP43 rescue	Mito fusion yeast	aSyn rescue	Abeta yeast res
O=C(NC(=S)Nc1cccc([N+](=O)[O-])c1)C1CCCC1	i	13µM*	7%	-11%	?
CCc1ccccc1NC(=O)CN1C(=O)CCn2nc(-c3cccn3C)cc21	i	0%	nt	nt	i
CCCCCCSc1ccc(-c2nc3ccc(C)cn3c2NCCCC)cc1OC	16µM*	-93%	nt	-63%	i
C#CCn1c(/C=C/c2ccc(Cl)cc2)nc2ccccc21	i	35µM*	nt	nt	i
O=C(COC(=O)/C=C/c1ccco1)NCCc1ccccc1	i	16µM*	6%	3%	i
CCCN1CNc2c(c(=O)[nH]c(=S)n2CCc2cc(C)cc(C)c2)C1	nt	nt	nt	-3%	nt
Cc1ccc(Cl)cc1N1CCN(C(=O)CCS(=O)(=O)c2cc(Br)cc3c2N(C(=O)C2CC2)CC3)CC1	i	19%	nt	nt	i
CC(=O)c1cc(-c2cccc(C#N)c2)c(=O)n2c1CCC2	i	nt	nt	nt	nt
COC(=O)[C@H](Cc1ccccc1)NC(=O)/C=C/[C@H]1O[C@@H](n2cc(C)c(=O)[nH]c2=O)C[C@@H]1O	i	10%	nt	0%	i
Cc1ccc(NC(=S)c2ccncc2)cc1	i	19%	-18%	2%	nt
CCOC(=O)N1CCC(NC(=O)c2ccc3c(c2)N(Cc2ccc(F)cc2)C(=O)c2ccccc2S3(=O)=O)CC1	25µM*	-17%	nt	nt	i
CCOc1cc2c(cc1/C=C/C(=O)O)OC(C)C2 (configuration not stated)	i	22µM*	6%	-10%	i
CCCN(CC(=O)Nc1ccccc1OC)C(=O)Cn1c(=O)oc2ccccc21	i	0%	nt	3%	i
O=C(COc1ccccc1F)Nc1ccc2nc(SCC(=O)N3CCc4ccccc43)sc2c1	i	12%	nt	nt	i
CC12CCC(C(=O)N(CSC(=S)N/N=C\c3ccccc3O)C1=O)C2(C)C (configuration not stated)	i	25µM*	-13%	?	?
CC1=C(C(=O)N2CCc3ccccc32)C2(CCC(C)CC2)OC1=O (configuration not stated)	i	13µM*	-3%	nt	i
Nc1nnc(SCC(=O)OCC(=O)c2ccccc2)s1	i	-8%[0.397 µM]	32µM*	-8%	i
COc1ccc(CC(=O)NCCc2sc(-c3cccc(F)c3)nc2C)cc1	i	11µM*	nt	nt	i
Cc1ccc(Sc2ccc(CO)cc2[N+](=O)[O-])cc1	i	14µM*	-15%	24%	i
CSc1nc(C)c(Oc2ccccc2)c(=O)n1C	i	13%	5%	-3%	i
O=C(OC12CCCN(C1)/C(=C/c1ccc(Cl)cc1)C2)C1CCCCC1 (configuration not stated)	i	nt	nt	nt	nt
COCCCNC(=O)C1CCC(Cn2c(=O)c3sccc3n(C)c2=O)CC1 (configuration not stated)	i	1%	nt	nt	i
Cc1[nH]c2ccccc2c1C(=O)CCl	i	16µM*	-18%	2%	i
Cc1ccc(SC2=C(C(=O)O)CCCC2)cc1	i	10µM*	29%	24%	i
COc1ccc(NC(=O)/C(Cl)=C(/Cl)S(=O)Cc2ccccc2)cn1 (configuration not stated)	nt	3.5µM*	-12%	-80%	i
